Laboratory results: a collection of fitness landscapes (doi:10.1016/j.celrep.2020.107928)
In all, about 81,000 sequences were measured (“one-hybrid fitness for binding NBS DNA”: median about -0.1, highest 2% from about 0.36 on). The full list was thinned out, with the highest values kept by preference.

B1: Caulobacter ParB omega fusion; a variant is named by its letters at X, in order, B8GW30 (parent)
chain: MESVVVGEPGMSEGRRGLGRGLSALLGEVDAAPAQAPGEQLGGSREAPIEILQRNPDQPRRTFREEDLEDLSNSIREKGVLQPILVRPSPDTAGEYQIVAGERAWRAAQRAGLKTVPIMVRELDDLAVLEIGIIENVQRADLNVLEEALSYKVLMEKFERTQENIAQTIGKSXSHVANXMRLLXLPDEVQSYLVSGELTAXHARAIAAAADPVALAKQIIEGGLSVRETEALARKAPNLSAGKSKGGRPPRVKDTDTQALESDLSSVLGLDVSIDHRGSTGTLTITYATLEQLDDLCNRLTRGI

Variants of: B1
Assay: one-hybrid fitness for binding NBS DNA (the Noc-binding site; scaled: cognate 1, non-cognate 0); higher = stronger binding
Conditions: with NBS DNA site
Method in brief: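 Selection: bacterial one-hybrid in E. coli USO, HIS3 reporter with the site 19 bp from the promoter, 48 hours at 37°C on M9-minus-histidine plus 0.1 mM IPTG and 5 mM 3-AT. Libraries were Caulobacter ParB with four randomised specificity codons, sequenced on Illumina before and after selection. Fitness is the rescaled log change in variant-to-wild-type read ratio, anchored to the cognate and non-cognate sites.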

Variant | one-hybrid fitness for binding NBS DNA
GATD | ≤ 0.2
PPMS | ≤ 0.2
HKTC | ≤ 0.2
MLVG | ≤ 0.2
YTRD | ≤ 0.2
RCAV | ≤ 0.2
RPAT | ≤ 0.2
RAAP | ≤ 0.2
RFAT | ≤ 0.2
RHFT | 0.245
RHAH | ≤ 0.2
RAAT | 0.364
RAFT | 0.242
RCAT | 0.515
RHAT | 0.432
TFCI | ≤ 0.2
NDTY | ≤ 0.2
AWHV | ≤ 0.2
HGAR | ≤ 0.2
EIKR | ≤ 0.2
WKER | ≤ 0.2
RDQR | ≤ 0.2
RFQR | 0.282
RSQR | 0.44
RSQP | ≤ 0.2

Variant | one-hybrid fitness for binding NBS DNA
RCQR | 0.512
RPQR | ≤ 0.2
FPQS | ≤ 0.2
RQHT | 0.417
RQSS | 0.446
RQNH | 0.34
RQSN | ≤ 0.2
RQVT | 0.216
RQNS | 0.48
RQHK | ≤ 0.2
RQHF | ≤ 0.2
RQDS | ≤ 0.2
RQSP | ≤ 0.2
RQKT | 0.63
RQKQ | 0.244
SYHE | ≤ 0.2
SRKD | ≤ 0.2
HWGA | ≤ 0.2
RMER | 0.227
EGHG | ≤ 0.2
DQTE | ≤ 0.2
MCRV | ≤ 0.2
RQSG | ≤ 0.2
RQAD | ≤ 0.2
RQCH | ≤ 0.2

Variant | one-hybrid fitness for binding NBS DNA
RQCT | 0.382
RQST | 0.474
RQCP | ≤ 0.2
RQNP | ≤ 0.2
RQFT | 0.204
RQGT | 0.351
RQDT | 0.268
RQNT | 0.53
RQAT | 0.385
SAEQ | ≤ 0.2
SIIG | ≤ 0.2
HRTH | ≤ 0.2
VQPC | ≤ 0.2
RQFS | 0.206
RQAS | 0.38
RQAH | ≤ 0.2
RQYT | 0.353
RQRT | 0.615
RQPT | ≤ 0.2
PKKW | ≤ 0.2
TRLN | ≤ 0.2
IGRT | ≤ 0.2
QQDV | ≤ 0.2
QQYV | ≤ 0.2
QQRV | 0.493

Variant | one-hybrid fitness for binding NBS DNA
QQFV | ≤ 0.2
QQKV | 0.533
QQVV | ≤ 0.2
VRMV | ≤ 0.2
RRFA | 0.569
RPAA | ≤ 0.2
RCFA | ≤ 0.2
RRAA | 0.664
RSFA | ≤ 0.2
RCAA | 0.234
FQVR | ≤ 0.2
TYLE | ≤ 0.2
YVWI | ≤ 0.2
RRGA | 0.664
RSSA | ≤ 0.2
RSYA | ≤ 0.2
RCYA | 0.24
RPGA | ≤ 0.2
RCGA | 0.259
RCSA | 0.232
RRSA | 0.605
RRTA | 0.619
RSTA | ≤ 0.2
RRYA | 0.684
RCTA | 0.238
